Screen size: about 69,000 compounds; about 8,600 (12%) showed an effect of 50% or more. Shown is part of a subset that was picked to be rich in strong results.
test system: Plasmodium berghei; experiment: Screen against P. berghei liver stage (PbLuc), transformed with Luciferase, at 10uM; format: functional, HepG2; conditions: tested at 10 uM

Point of comparison: `Cc1nn(C)c(C)c1-c1ccc(=O)n(C(C)C(=O)NC2CCCCC2)n1` (centres undefined), INHIBITION 47.6%. Against it:
- Cc1ccccc1-n1nc(C)c(CN(C)C(C)Cc2ccccn2)c1C (centres undefined) — lower, 24%
- Cc1cccc(CNC(C)c2ccc(OCC(=O)NC3CC3)cc2)c1 (centres undefined) — lower, 15.3%
- O=C(NCC1OCCc2cn(CC3CCOCC3)nc21)c1ccncc1 (centres undefined) — lower, 32.2%
- CCOc1ccc(Cl)cc1CCNC(=O)Cn1ccccc1=O — lower, -47%
- CC(Cn1cccn1)NCCCc1nc(-c2cccs2)no1 (centres undefined) — lower, 10%
- COc1ccc(OCCC(=O)N2CCCC2Cn2cccn2)cc1 (centres undefined) — lower, -10.1%
- COc1cc(C)ccc1OCCC(=O)N1CCCC1Cn1cccn1 (centres undefined) — higher, 52.7%
- COc1ccccc1OCCC(=O)N1CCCC1Cn1cccn1 (centres undefined) — lower, 33.3%
- Cc1cnn(CC2CCCCN2C(=O)c2ccc3nncn3c2)c1 (centres undefined) — lower, 35.9%
- O=C(c1csc(C2CC2)n1)N1CCCC1Cn1cccn1 (centres undefined) — lower, 1.78%
- O=C(c1ccc2nncn2c1)N1CCCCC1Cn1cccn1 (centres undefined) — higher, 54.4%
- CCN(CC)Cc1ccc(C(=O)N2CCCCC2Cn2cccn2)o1 (centres undefined) — lower, 19.5%
- CC(=O)NCc1ccc(C(=O)N2CCCCC2Cn2cccn2)o1 (centres undefined) — higher, 61.7%
- CC(=O)Nc1nc(C(=O)N2CCCCC2Cn2cccn2)cs1 (centres undefined) — lower, -27.8%
- Cc1cc(C)n(CC2CCCCN2C(=O)c2ccc3nncn3c2)n1 (centres undefined) — lower, 5.97%
- CCc1ccc(C(=O)N2CCCCC2Cn2cccn2)o1 (centres undefined) — lower, -2.35%
- O=C(c1csc(C2CC2)n1)N1CCCCC1Cn1cccn1 (centres undefined) — higher, 52.5%
- Cc1sc(Oc2ccccc2Cl)nc1C(=O)O — lower, 18.14%
- CC(C)N1CCC(NC(=O)c2cn(-c3ccc(F)cc3)nn2)C1 (centres undefined) — lower, 23.7%
- CCS(=O)(=O)CCNC(=O)c1cc2n(n1)CCCO2 — lower, -16.3%
- Cc1cnc(N2CCOCC3(CCN(c4ccccn4)C3)C2)nc1 (centres undefined) — lower, 34.4%
- COc1ccc(C2CCCN2Cc2nc3c(cnn3C)c(=O)[nH]2)cc1 (centres undefined) — lower, -5.25%
- O=C(CCc1c(F)cccc1F)N1CCCCC1Cn1cccn1 (centres undefined) — lower, 15.6%
- C=c1nc(NC)sc1=C1NC(c2c(C)ncc3c2CCNC3)=NO1 — lower, 39.3%
- Cn1ccc(CN2CCC(CN3CCOCC3)CC2)cc1=O — lower, 31.3%
- COc1cccc(-c2cc(C(=O)NCCCn3nc(C)cc3C)[nH]n2)c1 — lower, -68.9%
- c1ccc([C@@H]2CN(Cc3ccncc3)C[C@H]2c2cc[nH]n2)cc1 — lower, 27.2%
- Cc1cn2c(=O)c(-c3ccnc(NC4CCOCC4)n3)cnc2s1 — lower, -9.27%
- CCOCCCNC(=O)CN(c1cc(C)cc(C)c1)S(C)(=O)=O — lower, 34.2%
- N#Cc1ccc(CN2CCCC2Cn2cccn2)cc1 (centres undefined) — lower, 9.14%
- O=C(Nc1cccc(F)c1)C1CCCN1c1nccs1 (centres undefined) — lower, 7.75%
- O=C(Nc1cccc(C2SCCS2)c1)C1CCCN1c1nccs1 (centres undefined) — higher, 50.7%
- O=C(Nc1cccc(N2CCCC2)c1)C1CCCN1c1nccs1 (centres undefined) — higher, 48.9%
- CN(C)c1ccc(CNCc2ccc(N3CCOCC3)cc2)cn1 — lower, -0.551%
- CC(C)Cn1cnc(S(=O)(=O)NCCc2nnc3ccccn23)c1 — lower, 12%
- CC(C)COc1cncc(NC(CO)c2ccco2)n1 (centres undefined) — lower, 45.6%
- CCOc1cncc(NCCc2nnc3ccccn23)n1 — lower, 43.4%
- CC(C)COc1cncc(NCc2nnc3ccccn23)n1 — higher, 64.3%
- CC(C)COc1cncc(NCCc2nnc3ccccn23)n1 — higher, 55.4%
- CC(C)COc1cncc(NCC(O)c2ccco2)n1 (centres undefined) — lower, 20.8%
- CCc1nc(C2CCCN2C(=O)c2ccc(N3CCCC3)nn2)no1 (centres undefined) — lower, 23.5%
- CC(=O)NCCC1CCCCN1S(=O)(=O)c1ccc2ccccc2c1 (centres undefined) — lower, 29%
- O=C(Nc1ccc(-c2nnc[nH]2)cc1)C1CCN1Cc1ccccc1 (centres undefined) — lower, -17.3%
- CO[C@H]1CCN(Cc2ccccn2)[C@@H]2CN(Cc3ccco3)C[C@H]12 — lower, -11.1%
- CC[C@H]1N(CC2CCOCC2)CCC[C@]12CCC(=O)N2 — lower, 27.5%
- CC[C@@H]1N(CC2CC2)CCC[C@]12CCC(=O)N2 — higher, 65.9%
- CC[C@@H]1N(CC2CCOCC2)CCC[C@]12CCC(=O)N2 — higher, 49.7%
- Cc1ccc2nccc(C(=O)N3CCOC(CCN(C)C)C3)c2c1 (centres undefined) — lower, 43.9%
- Cc1cc(C(=O)N2CCCC(C(=O)c3nccn3C)C2)c(=O)[nH]c1C (centres undefined) — lower, 25.9%
- Cc1ccc(CC(=O)N(CC2CN(C)CCO2)c2nccs2)cn1 (centres undefined) — lower, 11.9%
- O=C(CN1CCCC1Cn1cncn1)NCCOc1cccc(F)c1 (centres undefined) — lower, 20.1%
- O=C(CN1CCCCC1Cn1cccn1)NC1CCN(C2CC2)CC1 (centres undefined) — lower, 26.8%
- Cc1cc(NC(=O)CCN2CCCC2Cn2cccn2)no1 (centres undefined) — lower, 31.9%

— ChEMBL document CHEMBL4513216, “Probing the Open Global Health Chemical Diversity Library for Multistage-Active Starting Points for Next-Generation Antimalarials” (ACS Infect Dis, 2020)
